This is an account of results in PubChem BioAssay.

Molecules are shown by their SMILES. Calls of active or inactive are those of the source.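 How the source made its calls, unless noted: active means visually confirmed hit in the image check and inhibition above 20%; inconclusive means visually confirmed hit but inhibition not above 20%; inactive means no visual hit in the image check.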

The term inhibition denotes the relative decrease from the control value, in per cent.

Experiment [1] is described as follows: inhibitors of TNFa-induced NFkB p65 translocation, primary screen, imaging, HUVEC, MLSMR starter and 10KST1 sets (AID 438;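 active means inhibition above 20% together with a positive visual image hit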;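 further: compound added about 3h40 before a 20 min TNFalpha stimulation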;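 on inhibition: signal is the nuclear over cytoplasmic p65 intensity ratio per well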). The conditions noted are these: HUVEC TNFa-induced p65 nuclear translocation; cell count: measured here: nuclei count (cytotoxicity indicator), at 2.08 µM; inhibition: at 2 µM, stronger effect = higher value, 0% TNFa-plus-vehicle, 100% no-TNFa wells.

The nature of experiment [2]: reduction of polyQ htt aggregates in cells – imaging, exon1htt(103Q)mCFP cells, high-content imaging, primary screen (AID 483;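 active means visual image review flags a hit and inhibition of aggregation exceeds 20%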;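 further: compound exposure lasted 3 days before fixation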;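 on nuclei count: percent of the per-plate median nuclei count of sample wells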). The conditions noted are these: exon1htt(103Q)mCFP cell line, aggregate imaging, at 2 µM; inhibition of aggregation: stronger effect = higher value; nuclei count: measured here: cell count, toxicity.
Experiment [3] can be described thus: endothelial E-selectin expression blockers – imaging, HUVEC, immunofluorescence, MLSMR starter and 10KST1 sets, primary screen (AID 487).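 On inhibition: signal is fraction of cell area covered by stained E-selectin grains.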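 On nuclei count: 100% = median nuclei count of all wells on the same plate.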 The conditions noted are these: HUVEC TNFalpha-induced E-selectin immunofluorescence imaging, at 2 µM; inhibition: stronger effect = higher value; nuclei count: measured here: cell number, toxicity.
Experiment [4] concerns the target Voltage-gated potassium channel subunit beta-2 (Rattus norvegicus) (UniProt P62483). The experiment can be described thus: inhibitors of rat Kvbeta2 reductase activity – biochemical, NADPH fluorescence, primary screen (AID 622;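 active means fluorescence slope higher than the sample average by over 3 SD, cut at about -0.22 in these data, passing the limit was not always enough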;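 further: slope of raw intensity against log time taken from 70 to 1610 s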). The conditions noted are these: recombinant KvBeta, 4-cyanobenzaldehyde reduction, at 10 µM, stronger effect = higher value.
For experiment [5] the target is unchanged. The experiment can be described thus: enhancers of rat Kvbeta2 NADPH turnover – biochemical, NADPH fluorescence, primary screen (AID 623;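 active means NADPH fluorescence slope more negative than the mean of all samples by about 3 SD, 99.7% confidence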;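 further: fluorescence intensity change per second fitted from 20 to 320 s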). The conditions noted are these: Recombinant KvBeta, NADPH fluorescence decrease slope, 10 min; at 10 µM; stronger effect = lower value.
In experiment [6] the target is Alpha-2C adrenergic receptor (Homo sapiens) (UniProt P18825). Briefly: compounds altering alpha2C-coupled GIRK flux – cell-based, HEK293 alpha2C/GIRK1/2, thallium flux, primary screen (AID 624;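 active means fluorescence slope after compound addition differing from the mean of all screened samples at 99.7% confidence, in either direction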;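 further: slope of fluorescence ratio to pre-addition baseline per second over 15 to 24 s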). The conditions noted are these: thallium flux BTC fluorescence, at 10 µM, actives lie on both sides.
Sequence of Alpha-2C adrenergic receptor (Homo sapiens) (P18825 whole entry, looked up): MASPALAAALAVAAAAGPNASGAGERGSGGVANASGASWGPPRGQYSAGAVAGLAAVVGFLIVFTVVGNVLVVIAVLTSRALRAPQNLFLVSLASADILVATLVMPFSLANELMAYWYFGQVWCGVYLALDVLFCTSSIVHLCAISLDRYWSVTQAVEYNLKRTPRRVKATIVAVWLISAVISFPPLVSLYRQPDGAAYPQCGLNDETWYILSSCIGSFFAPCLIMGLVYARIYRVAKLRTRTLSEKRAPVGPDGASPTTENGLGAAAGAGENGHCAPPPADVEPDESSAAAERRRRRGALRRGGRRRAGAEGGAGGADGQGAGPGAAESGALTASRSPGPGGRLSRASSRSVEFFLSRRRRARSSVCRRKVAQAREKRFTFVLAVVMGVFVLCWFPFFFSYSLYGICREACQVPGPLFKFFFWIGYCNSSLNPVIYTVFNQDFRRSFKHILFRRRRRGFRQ
Experiment [7] can be described thus: blockers of RIG-like receptor reporter activation – cell-based, Sendai virus stimulus, luciferase, 10K MLSCN set, TLR/RLR signaling modifier project, primary screen (AID 602276;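 active means inhibition at or above 50% at 10 µM; inactive means inhibition below 50%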;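 further: firefly luciferase from ISG56 promoter only with Renilla not read in this screen; 0% = Sendai virus plus DMSO and 100% = medium plus DMSO without virus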). The conditions noted are these: HEK293 RL24 IRF3 luciferase reporter, at 10 µM, stronger effect = higher value. (A reporter such as luciferase makes a cellular process visible.)
Experiment [8] is described as follows: TLR3 IRF3 reporter activation blockers – cell-based, poly I:C stimulus, luciferase, 10K MLSCN set, primary screen (AID 602277;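 active means inhibition of the reporter signal at or above 50%; inactive means inhibition below 50%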). The conditions noted are these: HEK293-TLR3 RL24 IRF3 luciferase reporter, at 10 µM, stronger effect = higher value.

Sequence of Voltage-gated potassium channel subunit beta-2 (Rattus norvegicus) (P62483 whole entry, looked up): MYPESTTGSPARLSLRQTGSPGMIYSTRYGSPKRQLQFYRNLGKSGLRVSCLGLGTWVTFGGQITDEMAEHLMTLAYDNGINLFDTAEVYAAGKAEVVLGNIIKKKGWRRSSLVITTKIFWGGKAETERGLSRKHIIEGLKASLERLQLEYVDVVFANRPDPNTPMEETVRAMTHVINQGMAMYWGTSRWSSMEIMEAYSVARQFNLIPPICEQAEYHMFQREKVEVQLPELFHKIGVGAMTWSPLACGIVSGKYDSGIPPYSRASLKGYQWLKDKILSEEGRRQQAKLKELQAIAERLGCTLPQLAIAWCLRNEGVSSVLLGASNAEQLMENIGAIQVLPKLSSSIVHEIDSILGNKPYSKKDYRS

Regarding `Cc1cc(C)c(C(=O)CSc2nnc(-c3ccccc3Br)o2)cc1C`, the cell count in experiment [1] came out at 433. The inhibition in experiment [1] is 2.9% (inactive); in experiment [3] it was -64.9% (inactive); in experiment [7] it was 9.09% (inactive); in experiment [8], 3.14% (inactive). Moreover, the inhibition of aggregation in experiment [2] is -0.1% (inactive). The figures for the nuclei count in experiment [2] and in experiment [3] were 97.3% and 124%, respectively. Also, the fluorescence slope in experiment [4] is -0.397 (inactive). The NADPH fluorescence slope in experiment [5] was -2.6e-05 (inactive). Also, the slope in experiment [6] is 0.00604 (inactive).

Take `Cc1cccc(NC(=O)COc2ccc(Br)cc2)n1`: the cell count in experiment [1] stood at 457. The inhibition in experiment [1] was -12.1% (inactive); in experiment [3] it was 26.7% (inactive); in experiment [7], 2.6% (inactive); in experiment [8], -9.96% (inactive). In addition, the inhibition of aggregation in experiment [2] was -8.7% (inactive). For the same compound, the nuclei count in experiment [2] is 110%; in experiment [3] it was 124%. In addition, the fluorescence slope in experiment [4] was -0.437 (inactive). In addition, in experiment [5], the NADPH fluorescence slope is 6.5e-05 (inactive). For the same compound, the slope in experiment [6] is 0.00667 (inactive).

In the case of `O=C(CCCCCn1c(=S)[nH]c2cc3c(cc2c1=O)OCO3)N1CCN(Cc2ccccc2)CC1`, the cell count in experiment [1] stood at 494. Also, the inhibition was 3% (inactive) in experiment [1], -25.7% (inactive) in experiment [3], -5.45% (inactive) in experiment [7] and 15.2% (inactive) in experiment [8]. For the same compound, the inhibition of aggregation in experiment [2] was -11.1% (inactive). In addition, the nuclei count in experiment [2] was determined as 100%; in experiment [3] it was 113%. For the same compound, the fluorescence slope in experiment [4] was -0.476 (inactive). The NADPH fluorescence slope in experiment [5] was 1.3e-05 (inactive). Also, in experiment [6], the slope was 0.00605 (inactive).

Regarding `O=C(CSc1n[nH]c(-c2ccco2)n1)Nc1sc2c(c1C(=O)Nc1ccccc1)CCCC2`, the cell count in experiment [1] was found to be 298. Further, the inhibition in experiment [1] was -4.3% (inactive); in experiment [3], -73.5% (inactive); in experiment [7], 4.06% (inactive); in experiment [8], 21.7% (inactive). In addition, the inhibition of aggregation in experiment [2] is 3.5% (inactive). Moreover, the nuclei count in experiment [2] was found to be 88.7%; in experiment [3], 91%. In addition, in experiment [4], the fluorescence slope is -0.447 (inactive). The NADPH fluorescence slope in experiment [5] is -3.7e-05 (inactive). Moreover, in experiment [6], the slope was 0.00332 (inactive).

For the compound `COc1ccc(S(=O)(=O)Nc2ccc3c(c2)OCO3)cc1Cl`, the cell count in experiment [1] amounted to 625. In addition, the inhibition is 7% (inactive) in experiment [1], -9.8% (inactive) in experiment [3], 10.6% (inactive) in experiment [7] and 12.9% (inactive) in experiment [8]. Moreover, the inhibition of aggregation in experiment [2] is -18.4% (inactive). The nuclei count in experiment [2] and in experiment [3] was 101% in each case. The fluorescence slope in experiment [4] is -0.392 (inactive). Moreover, the NADPH fluorescence slope in experiment [5] is -6.9e-05 (inactive). For the same compound, in experiment [6], the slope is 0.00299 (inactive).

On to `O=C(CSc1nccn1Cc1ccccc1)Nc1nccs1`, for which the cell count in experiment [1] worked out at 388. Also, the inhibition in experiment [1] was -0.7% (inactive); in experiment [3] it was -16.7% (inactive); in experiment [7], -30.1% (inactive); in experiment [8], -82.1% (inactive). For the same compound, in experiment [2], the inhibition of aggregation was 10.4% (inactive). For the same compound, the nuclei count in experiment [2] amounted to 83.7%; in experiment [3], 118%. Also, the fluorescence slope in experiment [4] was -0.512 (inactive). Further, the NADPH fluorescence slope in experiment [5] was -2.7e-05 (inactive). The slope in experiment [6] was 0.00698 (inactive).

Consider `CCN(CC)C(=O)Cn1c(=O)n(Cc2ccccc2Cl)c2c1c(=O)n(C)c(=O)n2C`, for which the cell count in experiment [1] is 678. The inhibition in experiment [1] is -6.4% (inactive); in experiment [3], 49% (inactive); in experiment [7], 2.5% (inactive); in experiment [8], 10.3% (inactive). Further, the inhibition of aggregation in experiment [2] is 21.9% (inactive). The nuclei count in experiment [2] came out at 94.3%; in experiment [3], 85.7%. The fluorescence slope in experiment [4] is -0.45 (inactive). Besides, the NADPH fluorescence slope in experiment [5] is 3.6e-05 (inactive). In addition, the slope in experiment [6] is 0.00765 (inactive).

Take `CCCC1(C(=O)OCC)NC(c2ccc(N(C)C)cc2)C2C(=O)N(c3ccc(F)cc3)C(=O)C21` (stereo not given): the cell count in experiment [1] was found to be 505. The inhibition in experiment [1] was -10% (inactive); in experiment [3] it was 1.4% (inactive); in experiment [7] it was 8.99% (inactive); in experiment [8], 23.9% (inactive). The inhibition of aggregation in experiment [2] is 30.1% (inactive). Further, the nuclei count in experiment [2] was 69.8%; in experiment [3], 134%. In experiment [4], the fluorescence slope was -0.398 (inactive). Besides, the NADPH fluorescence slope in experiment [5] was 1e-06 (inactive). Besides, the slope in experiment [6] is 0.00411 (inactive).

On to `Cc1ccc(S(=O)(=O)Nc2cc(C(=O)O)ccc2N2CCCCC2)cc1`, for which the cell count in experiment [1] was 518. In addition, the inhibition in experiment [1] was -20.1% (inactive); in experiment [3], -107% (inactive); in experiment [7], 11.2% (inactive); in experiment [8], 29.2% (inactive). Further, the inhibition of aggregation in experiment [2] is 15.4% (inactive). Further, the nuclei count turned out to be 98.1% in experiment [2] and 114% in experiment [3]. In experiment [4], the fluorescence slope is -0.42 (inactive). The NADPH fluorescence slope in experiment [5] was -2.5e-05 (inactive). The slope in experiment [6] is 0.00575 (inactive).

In the case of `Cc1ccnc(SCCn2c(N3CCN(Cc4ccccc4)CC3)nc3c2c(=O)[nH]c(=O)n3C)n1`, the cell count in experiment [1] is 665. The inhibition in experiment [1] was -22.3% (inactive); in experiment [3], -36.7% (inactive); in experiment [7], -0.348% (inactive); in experiment [8] it was 0.626% (inactive). The inhibition of aggregation in experiment [2] is 0.8% (inactive). Moreover, the nuclei count was 120% in experiment [2] and 96.2% in experiment [3]. Moreover, the fluorescence slope in experiment [4] is -0.542 (inactive). For the same compound, the NADPH fluorescence slope in experiment [5] is -3.1e-05 (inactive). Further, the slope in experiment [6] was 0.00641 (inactive).
